Source: PubChem BioAssay (National Center for Advancing Translational Sciences (NCATS))
In the library only some 11% were active in any assay of this set; here they are far more common.
MCF10A rerep: A quantitative high throughput screen for small molecules that induce DNA re-replication in MCF 10a normal breast cells | MCF 10A DNA re-replication, Hoechst nuclear intensity, 48 h | Potency, µM (top dose mostly 46.1 µM), usual class: activators | hit rate 2.9% among 350,000 | AID 624296, 2012; also: nearly all actives have a fitted effect of over 50% in size
RORgamma inh: qHTS for inhibitors of ROR gamma transcriptional activity; AID 2551, 2010; hit rate 5.4% among 310,000; Nuclear receptor ROR-gamma (Mus musculus), P51450; Drosophila S2 Gal4-RORgamma UAS-luciferase reporter, 20 h; Potency, µM (highest dose often 53.6 µM), usual class: inhibitors; also: nearly all actives have a fitted effect of over 60% in size
Target sequence (P51450 whole entry, looked up, the tested form may be a part): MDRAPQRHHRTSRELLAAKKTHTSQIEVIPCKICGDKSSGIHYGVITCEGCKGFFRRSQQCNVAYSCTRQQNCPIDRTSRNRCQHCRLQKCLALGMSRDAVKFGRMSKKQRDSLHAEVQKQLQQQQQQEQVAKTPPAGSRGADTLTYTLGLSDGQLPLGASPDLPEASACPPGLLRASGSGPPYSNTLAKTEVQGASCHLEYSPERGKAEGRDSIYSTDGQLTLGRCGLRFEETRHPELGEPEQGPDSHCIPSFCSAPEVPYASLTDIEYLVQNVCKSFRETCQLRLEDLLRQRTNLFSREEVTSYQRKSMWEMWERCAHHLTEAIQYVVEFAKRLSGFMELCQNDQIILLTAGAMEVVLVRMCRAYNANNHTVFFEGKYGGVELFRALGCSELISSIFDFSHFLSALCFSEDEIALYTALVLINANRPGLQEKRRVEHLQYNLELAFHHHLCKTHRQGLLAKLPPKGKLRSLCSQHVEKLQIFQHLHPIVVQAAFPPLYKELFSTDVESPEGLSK
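Schneider cells (Drosophila), stable Gal4 DBD–ROR gamma + UAS-luc; 1 hr cmpd preincubation; Cu2+ induction 700 uM final; 20 hr ambient; luminescence.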
SW480 rerep: A quantitative high throughput screen for small molecules that induce DNA re-replication in SW480 colon adenocarcinoma cells | SW480 DNA re-replication, Hoechst DNA content imaging, 48 h | Potency, µM (titrated, usually from 46.1 µM), most hits filed as activators | hit rate 1.8% among 340,000; also: nearly all actives have a fitted effect of over 55% in size
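Treated cells incubate 48 hr (37 C, 5% CO2), are stained 40 min with Hoechst, and nuclear fluorescence is enumerated; a rise in nuclei with high DNA signal marks re-replication.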
IL-1B inflam inh: qHTS for Inhibitors of Inflammasome Signaling: IL-1-beta AlphaLISA Primary Screen | THP-1 LPS/ATP IL-1B secretion, AlphaLISA, 16 h; stronger effect = lower value | activity change, % at 57.5 µM | hit rate 4.7% among 360,000; in the data active = activity change below about -50%; inconclusive = mostly about -30% to -49%
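Secreted IL-1B measured by AlphaLISA bead assay after 16 h compound exposure of THP-1 cells; compounds (final up to 57.5 uM) added 1 h before LPS (250 ng/mL) and ATP (1.25 mM) stimulation; lower signal means less secretion.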
Gal4-VP16 FLuc: VP16 counterscreen qHTS for inhibitors of ROR gamma transcriptional activity; hit rate 3.5% among 310,000; Potency, µM (series often up to 53.6 µM), hits mostly inhibitors; Drosophila S2 Gal4-VP16 UAS-luciferase, luminescence, 20 h;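 also: Gal4-VP16 expression switched on by copper sulfate through the metallothionein promoter; nearly all actives have a fitted effect of over 50% in size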
Numbers stand for hits; n = inactive; u = inconclusive; x = no result shown; [ ] = remark or other dose. Unless noted, calls follow the shape of the dose curve; as a rule, active = well fitted curve in the direction sought with a large enough effect; inconclusive = small, poorly fitted or top-dose-only effect, or another doubt; inactive = no such curve, though single readings can be large; an effect the other way counts as inactive or inconclusive.

SMILES	MCF10A rerep	RORgamma inh	SW480 rerep	IL-1B inflam inh	Gal4-VP16 FLuc
COCCC(=O)N1CCC(Oc2ccc(C(=O)N(C)CCCC3CCCC3)cc2)CC1	n	u	u	n	n
Cc1ccc(NC(=O)c2nc[nH]c2C(=O)N2CCc3ccccc3C2)cc1	n	x	n	n	x
COC(=O)CC1(C(=O)OC)Nc2cc(Cl)c(Cl)cc2S(=O)(=O)N1O (stereo not given)	x	x	x	n	x
Cc1cccc(OCc2nnc(SCC(=O)N(c3ccccc3)C3CCS(=O)(=O)C3)o2)c1 (stereo not given)	n	x	n	n	x
OC1(c2ccc(F)cc2)CSC(=Nc2cccnc2)N1Cc1ccco1 (stereo not given)	n[9.22 µM]	u	n	n	u
Fc1ccc(NC(=S)Nc2cccc3ccccc23)cc1	n	u	n	n	u
CCOC(=O)c1c(-c2ccccc2)nc2cc(C)ccn12	u	13µM	n	n	n
COc1ccc2nc(C)cc(Nc3ccc(C)cc3)c2c1	u	n	n	u	n
O=C(CCNc1cc(Cl)cc(Cl)c1)c1ccco1	n	n	n	n	n
NC(=O)c1oc2ccccc2c1NC(=O)c1ccc([N+](=O)[O-])o1	u	u	u	-90.7	u
CC(=O)Nc1ccc(-c2ccnc3c2CC(C)(C(=O)Nc2cccc(Oc4ccccc4)c2)O3)cc1 (stereo not given)	x	x	x	n	x
CC1(C)N=C(SCC(=O)Nc2ccc(Cl)cc2)C(c2ccc(Cl)cc2)=N1	18µM	n	u	-109	n
CC(C)CN=C(NS(=O)(=O)c1ccccc1)C(Cl)(Cl)Cl	2.9µM	u	6.5µM	n	u
COCCCNC(=S)NC(=O)c1ccc(C)cc1	n	12.6µM	n	n	u
O=[N+]([O-])c1ccc(/C=N/N/C(=N/c2ccccn2)c2ccccn2)cc1	n	11.2µM	n	n	n
O=C(COC(=O)c1ccc(-n2cnnn2)cc1)Nc1cc(Cl)ccc1F	n	x	n	n	x
O=C(CN(c1cccc(Cl)c1)S(=O)(=O)c1ccc(Cl)cc1)NCc1ccccn1	n	n	n	n	n
CCOC(=O)/C(C#N)=C\c1cn(C)c2ccccc12	n[9.22 µM]	n	n	n	n
COc1cc2ccccc2cc1C(=O)N1CCc2ccccc21	16µM	x	u	n	x
Cc1ccc(CNC(=S)Nc2ccc(OC(F)F)cc2C)cc1	n	5.6µM	n	n	4.5µM
Cc1nn(CC2CCCCC2)c(N)c1-c1ccccc1	n	u	n	n	11µM
Cc1cccc(OCC(=O)Nc2ccccc2N2CCCCC2)c1C	u	x	u	n	x
CC(=O)c1cccc(NC(=S)Nc2ccn(Cc3cccc4ccccc34)n2)c1	n	2.82µM	n	n	5.01µM
CN(C)CCNc1nc(Oc2ccccc2)c2sccc2n1	x	x	x	n	x
CCCc1cc(=O)[nH]c(-n2[nH]c3c(c2=O)CCCC3)n1	n	2.2µM	u	n	3.5µM
SMILES	MCF10A rerep	RORgamma inh	SW480 rerep	IL-1B inflam inh	Gal4-VP16 FLuc
CN1CCCC2(CCN(C(=O)c3cnccn3)CC2)C1	x	n	x	x	n
Cc1cc2cc(CN(CC3CCCO3)C(=S)Nc3ccccc3)c(=O)[nH]c2cc1C (stereo not given)	10.3µM	n[10 µM]	u	n	n
CN1CCN(c2ncc3nc(-c4cccc(C#N)c4)c(=O)n(Cc4ccc(F)cc4)c3n2)CC1	x	u	x	x	20µM
CC(C)c1ccccc1S(=O)(=O)c1cc(N)c2ncccc2c1[N+](=O)[O-]	x	n	x	x	n
O=C(NC(c1cccnc1)C(F)(F)F)c1cc(COc2ccc3c(c2)CCCC3)on1 (stereo not given)	u	u	u	u	7.1µM
O=C(C1CC1)N1CCC(c2nc(-c3ccc(S(=O)(=O)N4CCCC4)cc3)no2)CC1	n	n	n	n	n
CCN(Cc1nc(-c2ccccc2)no1)C(=O)c1ccco1	n	n	n	n	n
O=C(NCc1ccco1)C1C(=O)Nc2ccccc2C(=O)N1C1CCCCC1 (stereo not given)	x	x	x	n	x
COc1ccc(NC(=O)C(c2ccc(OC)cc2)N(C)C(=O)CC2NC(=O)NC2=O)cc1 (stereo not given)	n	n	n	n	n
CCCC(=O)NC(=S)Nc1cccc(C(C)=O)c1	n	10µM	n	n	u
COCC(=O)N1CCC2(CC1)CN(C(c1ccccc1)c1ccccc1)C2	x	n	x	x	n
Cc1cc(N2CCN(c3nc(-c4ccc([N+](=O)[O-])cc4)cs3)CC2)c2ccccc2n1	u	10µM	n	n	12.6µM
Cc1ccc(C(=O)NC(=S)NNC(=O)CC#N)cc1	n	10µM	n	n	n
C=CCNC(=O)c1n[nH]c2c1CC(C(C)(C)CC)CC2 (stereo not given)	u	x	n	n	x
COc1ccc(OCC(=O)NNC(=O)c2ccccn2)cc1	n	13µM	n	n	u
c1ccc(CCn2nnnc2C(c2cccnc2)N2CCN(c3ccccc3)CC2)cc1 (stereo not given)	u	u	n	n	n
Cc1ccc(N=N/C(=C\O)C(=O)c2ccc(Cl)cc2)cc1	n	n	n	-86	u
COc1ccc(NC(=O)c2ccc(S(=O)(=O)N3CC(C)OC(C)C3)cc2)cc1 (stereo not given)	n	x	n	n	x
Cn1ccnc1C1CCCCN1Cc1nc(-c2ccc3c(c2)OCO3)no1 (stereo not given)	n	u	n	n	n
CC(C)CC(=O)NC(=S)NNC(=O)c1ccc([N+](=O)[O-])cc1	n	3.98µM	n	n	5.62µM
CCCc1c(C(=O)N/N=C(\C)c2ccccc2O)nnn1-c1nonc1N	x	x	x	n	x
CCc1cccc(NC(=S)Nc2cccc3ccccc23)c1	n	3.98µM	n	n	7.94µM
CCOC(=O)c1c(NC(=S)NC(=O)c2cnn(CC)c2)sc2c1CCC(C)C2 (stereo not given)	u	11µM	n	n	n
O=C(O)Cc1sc(Nc2ccc(F)cc2)nc1-c1cccs1	20.6µM	u	n	n	n
COCCN(C(=O)c1cc(Cl)nc2ccccc12)c1c(N)n(Cc2ccccc2)c(=O)[nH]c1=O	n	x	n	n	x
SMILES	MCF10A rerep	RORgamma inh	SW480 rerep	IL-1B inflam inh	Gal4-VP16 FLuc
Cc1ccc(/C(N)=N/OC(=O)N2c3ccccc3Sc3ccccc32)cc1	14µM	x	n	n	x
Cc1onc(-c2ccccc2)c1C(=O)NNC(=S)NC(=O)c1ccc2c(c1)OCO2	n	2.51µM	n	n	n
O=C(/C=C(\c1ccc(Cl)cc1)n1cncn1)c1ccc(Cl)cc1	n	n	n	-57.3	n
O=C(CC(O)c1ccncc1)c1ccccc1O (stereo not given)	u	x	u	-63	x
CC1CC=CC2C1C(=O)N(Cc1ccccc1)C2c1ccc(F)c(-c2ccc(N(C)C)cc2)c1 (stereo not given)	x	n	x	x	n
COc1ccc(C(=O)Nc2ccc(OCC(=O)N3CCOCC3)cc2)c(OC)c1OC	u	n	n	n	n
